# This excerpt belongs to a sample that is enriched for the strongest signals.
# Legend:
# Test in all cases: glycan array binding signal (z-score within array); higher = stronger binding
# Settings in all cases: glycan notation: IUPAC condensed, linker removed
# Fuc(a1-2)Gal(b1-3)GlcNAc = target: Fuc(a1-2)Gal(b1-3)GlcNAc
# Method in brief: (§1)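 The binding signal is a Z-score computed within each array. Data were drawn from 3228 arrays in the Consortium for Functional Glycomics database, restricted to those with a known protein sequence. Scores were averaged over arrays of the same protein sequence at different concentrations or buffers, and over linkers, and negative values can be taken as non-binding.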
# [1] = target: Fuc(a1-2)Gal(b1-4)GlcNAc(b1-3)Gal(b1-4)GlcNAc
# Method in brief: as §1
# [2] = target: Fuc(a1-2)[Gal(a1-3)]Gal(b1-4)Glc
# Method in brief: as §1
# [3] = target: Fuc(a1-2)[GalNAc(a1-3)]Gal(b1-4)GlcNAc(b1-3)Gal(b1-4)GlcNAc
# Method in brief: as §1
# [4] = target: Fuc(a1-2)[GalNAc(a1-4)]Gal(b1-4)GlcNAc
# Method in brief: as §1
# Gal(a1-2)Gal = target: Gal(a1-2)Gal
# Method in brief: as §1
# [5] = target: Gal(a1-3)Gal(b1-4)[Fuc(a1-3)]GlcNAc(b1-2)Man(a1-3)[Gal(a1-3)Gal(b1-4)[Fuc(a1-3)]GlcNAc(b1-2)Man(a1-6)]Man(b1-4)GlcNAc(b1-4)GlcNAc
# Method in brief: as §1
# [6] = target: Gal(b1-3)[Fuc(a1-4)]GlcNAc(b1-2)Man(a1-3)[Gal(b1-3)[Fuc(a1-4)]GlcNAc(b1-2)Man(a1-6)]Man(b1-4)GlcNAc(b1-4)[Fuc(a1-6)]GlcNAc
# Method in brief: as §1
# [7] = target: Gal(b1-4)GalNAc(a1-3)[Fuc(a1-2)]Gal(b1-4)GlcNAc
# Method in brief: as §1
# Gal(b1-4)Glc6S = target: Gal(b1-4)Glc6S
# Method in brief: as §1
# [8] = target: Gal(b1-4)GlcNAc(b1-2)Man(a1-3)[Man(a1-6)]Man(b1-4)GlcNAc(b1-4)GlcNAc
# Method in brief: as §1
# [9] = target: Gal(b1-4)GlcNAc(b1-2)Man(a1-6)Man(b1-4)GlcNAc(b1-4)GlcNAc
# Method in brief: as §1
# [10] = target: Gal(b1-4)GlcNAc(b1-3)Gal(b1-4)GlcNAc(b1-3)Gal(b1-4)GlcNAc
# Method in brief: as §1
# [11] = target: Gal(b1-4)GlcNAc(b1-6)Gal(b1-4)GlcNAc(b1-6)GalNAc
# Method in brief: as §1
# Gal3S(b1-4)Glc6S = target: Gal3S(b1-4)Glc6S
# Method in brief: as §1
# Gal3S(b1-4)GlcNAc6S = target: Gal3S(b1-4)GlcNAc6S
# Method in brief: as §1
# GalNAc(a1-3)GalNAc = target: GalNAc(a1-3)GalNAc
# Method in brief: as §1
# GalNAc(b1-3)Gal = target: GalNAc(b1-3)Gal
# Method in brief: as §1
# GalNAc(b1-3)GalNAc = target: GalNAc(b1-3)GalNAc
# Method in brief: as §1
# [12] = target: GlcNAc(b1-3)Gal(b1-4)GlcNAc(b1-3)Gal(b1-4)GlcNAc
# Method in brief: as §1
# [13] = target: GlcNAc(b1-4)GlcNAc(b1-4)GlcNAc
# Method in brief: as §1
# [14] = target: Man(a1-2)Man(a1-2)Man(a1-6)[Man(a1-3)]Man
# Method in brief: as §1
# [15] = target: Man(a1-2)Man(a1-3)[Man(a1-2)Man(a1-6)]Man
# Method in brief: as §1
# [16] = target: Man(a1-2)Man(a1-3)[Man(a1-6)]Man(a1-6)[Man(a1-2)Man(a1-3)]Man(b1-4)GlcNAc(b1-4)GlcNAc
# Method in brief: as §1
# [17] = target: Man(a1-2)Man(a1-6)[Man(a1-3)]Man(a1-6)[Man(a1-2)Man(a1-2)Man(a1-3)]Man(b1-4)GlcNAc(b1-4)GlcNAc
# Method in brief: as §1
# [18] = target: Man(a1-3)[Man(a1-6)]Man(a1-6)[Man(a1-2)Man(a1-3)]Man(b1-4)GlcNAc(b1-4)GlcNAc
# Method in brief: as §1
# [19] = target: Man(a1-3)[Man(a1-6)]Man(a1-6)[Man(a1-3)]Man(b1-4)GlcNAc(b1-4)GlcNAc
# Method in brief: as §1
# [20] = target: Man(a1-3)[Man(a1-6)]Man(b1-4)GlcNAc(b1-4)GlcNAc
# Method in brief: as §1
# [21] = target: Neu5Ac(a2-3)Gal(b1-3)[Fuc(a1-4)]GlcNAc(b1-3)Gal(b1-3)[Fuc(a1-4)]GlcNAc
# Method in brief: as §1
# [22] = target: Neu5Ac(a2-3)Gal(b1-3)[Neu5Ac(a2-6)]GalNAc
# Method in brief: as §1
# [23] = target: Neu5Ac(a2-3)Gal(b1-4)[Fuc(a1-3)]GlcNAc(b1-6)[Gal(b1-3)]GalNAc
# Method in brief: as §1
# [24] = target: Neu5Ac(a2-3)Gal(b1-4)[Fuc(a1-3)]GlcNAc(b1-6)[Neu5Ac(a2-3)Gal(b1-3)]GalNAc
# Method in brief: as §1
# [25] = target: Neu5Ac(a2-3)Gal6S(b1-4)GlcNAc
# Method in brief: as §1
# [26] = target: Neu5Ac(a2-8)Neu5Ac(a2-3)[GalNAc(b1-4)]Gal(b1-4)Glc
# Method in brief: as §1
# [27] = target: Neu5Ac(a2-8)Neu5Ac(a2-8)Neu5Ac(a2-3)Gal(b1-4)Glc
# Method in brief: as §1
binder,measurement,setting,value
PP2A1 (Arabidopsis thaliana) (protein) MFRNQDSKYLIPVQKEAPPVTTLPMKASTVKSPHNCEAILRDADPPISLSSVNLSEQLRSGVFLKPKKQIKYWVDERNSNCFMLFAKNLSITWSDDVNYWTWFTEKESPNENVEAVGLKNVCWLDITGKFDTRNLTPGIVYEVVFKVKLEDPAYGWDTPVNLKLVLPNGKEKPQEKKVSLRELPRYKWVDVRVGEFVPEKSAAGEITFSMYEHAAGVWKKGLSLKGVAIRPKQHHHHHH,glycan array binding signal (z-score),Fuc(a1-2)Gal(b1-3)GlcNAc,-0.319
same,glycan array binding signal (z-score),[1],-0.347
same,glycan array binding signal (z-score),[2],-0.572
same,glycan array binding signal (z-score),[3],-0.018
same,glycan array binding signal (z-score),[4],-0.398
same,glycan array binding signal (z-score),Gal(a1-2)Gal,-0.291
same,glycan array binding signal (z-score),[5],-0.011
same,glycan array binding signal (z-score),[6],1.34
same,glycan array binding signal (z-score),[7],-0.498
same,glycan array binding signal (z-score),Gal(b1-4)Glc6S,0.116
same,glycan array binding signal (z-score),[8],2.93
same,glycan array binding signal (z-score),[9],0.362
same,glycan array binding signal (z-score),[10],-0.223
same,glycan array binding signal (z-score),[11],0.051
same,glycan array binding signal (z-score),Gal3S(b1-4)Glc6S,0.405
same,glycan array binding signal (z-score),Gal3S(b1-4)GlcNAc6S,0.165
same,glycan array binding signal (z-score),GalNAc(a1-3)GalNAc,-0.698
same,glycan array binding signal (z-score),GalNAc(b1-3)Gal,-0.293
same,glycan array binding signal (z-score),GalNAc(b1-3)GalNAc,-0.497
same,glycan array binding signal (z-score),[12],-0.708
same,glycan array binding signal (z-score),[13],2.52
same,glycan array binding signal (z-score),[14],0.03
same,glycan array binding signal (z-score),[15],0.174
same,glycan array binding signal (z-score),[16],3.07
same,glycan array binding signal (z-score),[17],2.69
same,glycan array binding signal (z-score),[18],2.97
same,glycan array binding signal (z-score),[19],3.55
same,glycan array binding signal (z-score),[20],2.85
same,glycan array binding signal (z-score),[21],0.594
same,glycan array binding signal (z-score),[22],0.432
same,glycan array binding signal (z-score),[23],-0.268
same,glycan array binding signal (z-score),[24],-0.091
same,glycan array binding signal (z-score),[25],0.07
same,glycan array binding signal (z-score),[26],0.265
same,glycan array binding signal (z-score),[27],0.006

# — the supplement of paper PMC8728848
